Test results: PubChem BioAssay AID1851 (National Center for Advancing Translational Sciences (NCATS), 2009)
Values joined by “and” are separate entries in the source; they are usually repeats but may differ in a detail not shown here. Equal values may be shown once. The whole screen tested about 16,000 compounds, of which about 2,600 (16%) were called active. Not shown: some 20% with an inconclusive outcome. Calls follow the shape of the dose curve; as a rule, active = well fitted curve in the direction sought with a large enough effect; inconclusive = small, poorly fitted or top-dose-only effect, or effect the other way; inactive = no such curve, though single readings can be large or run the other way. Not all results are given here. Peptide text beside a SMILES is read from it. * marks the point of attachment. Cbz = O=C(OCc1ccccc1)*

molecular target: Cytochrome P450 2D6 (Homo sapiens) (UniProt P10635); assay: Cytochrome panel assay with activity outcomes; conditions: recombinant CYP, pro-luciferin dealkylation, luminescence, p450-cyp2d6; series mostly up to 57.1 µM; activity, negative = inhibition: at the top concentration
% is scaled to controls: 0 for no effect and ±100 for the full control effect.

Chain of Cytochrome P450 2D6 (Homo sapiens) (P10635 whole entry, looked up): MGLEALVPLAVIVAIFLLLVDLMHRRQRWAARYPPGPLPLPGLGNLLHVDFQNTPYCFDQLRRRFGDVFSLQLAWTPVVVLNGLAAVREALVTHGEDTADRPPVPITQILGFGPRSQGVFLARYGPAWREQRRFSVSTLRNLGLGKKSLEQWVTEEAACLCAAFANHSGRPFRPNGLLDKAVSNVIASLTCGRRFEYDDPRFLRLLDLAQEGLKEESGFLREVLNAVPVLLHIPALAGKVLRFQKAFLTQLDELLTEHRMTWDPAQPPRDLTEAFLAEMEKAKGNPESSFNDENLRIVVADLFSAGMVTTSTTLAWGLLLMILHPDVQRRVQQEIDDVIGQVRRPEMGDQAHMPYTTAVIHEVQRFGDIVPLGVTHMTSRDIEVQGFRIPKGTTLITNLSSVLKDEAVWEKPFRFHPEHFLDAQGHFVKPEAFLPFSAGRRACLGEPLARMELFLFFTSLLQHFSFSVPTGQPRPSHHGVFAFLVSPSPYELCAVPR

Compound	activity, negative = inhibition	AC50
CO[C@H]1COC(=O)[C@H](C)NC(=O)C/C=C\[C@@H](C)[C@H](OC)COC(=O)[C@@H](OCc2ccccc2)/C=C\[C@@H]1C	3.57% [at 11.4 µM] (inactive)	–
Cc1oc(=O)c(NC(=O)c2ccccc2)cc1C(=O)c1ccccc1	-15.9% (inactive)	–
O=C(NCCCN1CCN(c2ccccc2F)CC1)C1CCC(=O)N1C1CCCCC1 (centres undefined)	-17.4% (inactive)	–
CC(=O)NC1=NC(=O)C(C)S1 (centres undefined)	3.28% (inactive)	–
N[C@@H](C(=O)O)[C@H](CC(=O)O)c1ccc(Cl)cc1	–	2.51 µM (active)
O=C1c2cccc([N+](=O)[O-])c2C(=O)N1c1ncn[nH]1	10.8% [at 11.4 µM] (inactive)	–
CCOC(=O)CCN1C(=O)[C@H]2[C@H]3[C@H](O)[C@H](O)C/C(=N/OC[C@@H](O)COCc4ccco4)[C@@H]3CC[C@@H]2C1=O	7.94% [at 11.4 µM] (inactive)	–
C/C(=N\Nc1nnc(C)c(=O)[nH]1)C(=O)O	-0.0511% (inactive)	–
CN(c1ccccc1)c1nc(-n2ccnc2)nc(-n2ccnc2)n1	–	11.2 µM (active)
COc1cccc(-c2cc(C(F)(F)F)nc(N3CCOCC3)n2)c1	-15% (inactive)	–
COC(=O)CCC(NC(=O)OCc1ccccc1)C(=O)NC(CC(C)C)C(=O)OC (centres undefined) (Cbz-Glu(OMe)-Leu-OMe; configuration not given here)	15.2% (inactive)	–
CCN(CC)c1ccc(NC(=O)CSc2nnc3nc(C)cc(C)n23)cc1	12.6% (inactive)	–
CN(C)CC[C@H](c1ccc(Br)cc1)c1ccccn1	–	15.8 µM (active) and 25.1 µM (active)
Cc1ccc(C)c(N2CCN(C(=O)c3ccc4nc(-c5ccco5)c(-c5ccco5)nc4c3)CC2)c1	–	3.16 µM (active)
CC(C)Sc1cc(N2CCOCC2)nc(-c2ccc(Cl)cc2)n1	10.4% (inactive)	–
COC(=O)[C@@]1(Cc2ccc(F)cc2)[C@H]2c3cc(C(=O)N4CCCC4)n(Cc4c(CO)[nH]cc(C)c4=O)c3C[C@H]2CN1C(=O)c1ccccc1	–	12.6 µM (active)
CC(=O)Nc1ccc(S(=O)(=O)N2CCC(N(C)CCC(C)C)CC2)cc1	–	8.91 µM (active)
CCOC(=O)C1(N(CC)CC)Sc2cc(C)ccc2NC1=O (centres undefined)	-10.6% (inactive)	–
CCn1c(CC(=O)Nc2ccc(C)cc2)nnc1SCC(=O)NCCc1ccccc1	-19% (inactive)	–
Cc1ccc(S(=O)(=O)NC(=O)OC23COCN2COC3)cc1	18.1% [at 11.4 µM] (inactive)	–
Cc1occc1C(=O)NNC(=O)Cc1ccccc1	-7.57% (inactive)	–
CC(=O)O[C@]1(C)N=NC2(CCCCC2)O1	-4.7% [at 11.4 µM] (inactive)	–
COc1cc(C(=O)N2CCC(NC(=O)C(Cc3ccc(C(C)C)cc3)NC(C)=O)CC2)cc(OC)c1OC (centres undefined)	-11.8% (inactive)	–
O=C1NC(=O)C(c2ccccc2[N+](=O)[O-])=C1Nc1ccc(O)c(Cl)c1	2.19% (inactive)	–
Cc1cnc(CNc2ncnc3ccc(-c4ccc5c(c4)OCO5)cc23)cn1	–	12.6 µM (active)

Compound	activity, negative = inhibition	AC50
CC(=O)c1cn(CC(=O)Nc2c(C)cccc2C)c2ccccc12	–	7.94 µM (active)
COc1cccc(Nc2ncc3nc(CCc4ccccc4)c(=O)n(C4CC4)c3n2)c1	-14.9% (inactive)	–
CCOC(=O)CCN1C(=O)[C@H]2[C@@H]3[C@H](O)[C@H](O)CC(=O)[C@H]3CC[C@H]2C1=O	-6.39% [at 11.4 µM] (inactive)	–
Fc1ccccc1NC(=S)NCCc1ccccc1	–	15.8 µM (active)
Cc1cc(Cl)ccc1OCC(=O)Nc1nc(N)nc(N)n1	14% [at 11.4 µM] (inactive)	–
COc1ccc2[nH]cc(CCNc3nc(-c4ccccc4OC)nc4ccccc34)c2c1	–	12.6 µM (active)
Cc1c(NC(=O)C2CCN(S(=O)(=O)c3ccc(Cl)cc3)CC2)c(=O)n(-c2ccccc2)n1C	10.2% (inactive)	–
COCCn1c(=O)c(-c2ccc(Cl)cc2)nc2cnc(Nc3ccccc3)nc21	-2.28% (inactive)	–
COc1cc(O)c2c(O)c3c(c4c2c1[C@@]1(C4)C(C)=CCCC1(C)C)[C@H](O)[C@@]1(O)CC(=O)C(C(N)=O)=C(O)[C@]1(O)C3=O	-15.8% [at 11.4 µM] (inactive)	–
COc1ccccc1N1CCN(CCN2C(=O)c3ccccc3C(C)(C)C2=O)CC1	-4.41% (inactive)	–
COc1ccc(Nc2ncc3c(n2)CC(c2ccc(C)cc2)CC3=O)cc1 (centres undefined)	-9.28% (inactive)	–
O=C(CSc1cccc2cccnc12)OCC(=O)c1ccccc1	-14% (inactive)	–
[N-]=[N+]=Nc1ccc(C(=O)CSC[C@@H](NC(=O)CC[C@@H](N)C(=O)O)C(=O)NCC(=O)O)cc1	-5.38% (inactive)	–
CN(C)c1ccc(-c2nccc(Nc3ccc(F)cc3)n2)cc1	–	20 µM (active)
CCOc1c2ccc(C(=O)NCc3ccco3)cc2nn1CC	-22.5% (inactive)	–
CC(C)CO/N=C1/[C@H]2O[C@@H]2[C@@H](O)[C@H]2[C@H]1CCn1c(=O)n(-c3ccccc3)c(=O)n12	12.6% [at 11.4 µM] (inactive)	–
CCCC(=O)Nc1nc2nc(-c3ccccc3)cc(-c3ccccc3)n2n1	9.65% (inactive)	–
C[N+](C)(C)c1ccc([C@H](N)C(=O)O)cc1	6.78% [at 11.4 µM] (inactive)	–
Cc1ccc(NC(=O)C(C)N2C(=O)C3C4CC(C(Br)C4Br)C3C2=O)cc1 (centres undefined)	-6.68% (inactive)	–
CCOC(=O)N/N=C1/C[C@@H](O)[C@@H](O)[C@@H]2[C@@H]3C(=O)N(c4cccc(Oc5ccccc5)c4)C(=O)[C@H]3CC[C@@H]12	4.14% [at 11.4 µM] (inactive)	–
C/C(CC(=O)Nc1cc(Cl)ccc1Cl)=N\NC(N)=S	-29.8% (inactive)	–
Cn1c(=O)c2[nH]c(COCc3nc4c([nH]3)c(=O)n(C)c(=O)n4C)nc2n(C)c1=O	3.11% [at 11.4 µM] (inactive)	–
COc1cc(/C=N/NC(=O)c2cccs2)ccc1OCc1ccccc1	–	inactive
CCOC(=O)CC(Nc1nc(N2CCOCC2)nc(N2CCOCC2)n1)c1ccccc1Cl (centres undefined)	-28.5% (inactive)	–
